# Test results from the supplement of paper PMC8728848.
# Only a selection was taken, and the strongest signals are over-represented in it overall.
# B1: AidA (Burkholderia cenocepacia) (protein)
# chain: MSRVTDVLVSFDTETILKKYPNPSKNPAAPTLIDWRYVYMVTNQDNVISGQAGGELDLKAQVGDLIRWRETSLSLGFENQVVFYKFIGNVGNDLISTPTPRVAEASIPVPNTSKPEVPTCQKVANYYWSSECLKVGRVTYHFQFQIIDRNCQSQGCFSWDPFISIHN
# What was measured:
# Experiment in all cases: glycan array binding signal (z-score within array); higher = stronger binding
# Settings in all cases: glycan notation: IUPAC condensed, linker removed
# [1] = molecular target: Fuc(a1-2)Gal(b1-3)GalNAc(a1-3)[Fuc(a1-2)]Gal(b1-4)Glc
# Outline: (§1)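 Columns mapping to the same glycan were averaged after glycan names were converted to IUPAC-condensed notation. The data come from 3228 arrays in the Consortium for Functional Glycomics database, limited to those with an available protein sequence. Binding is reported as a within-array Z-score averaged across arrays of one protein sequence and across linkers.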
# [2] = molecular target: Fuc(a1-2)Gal(b1-3)[Fuc(a1-4)]GlcNAc
# Outline: as §1
# [3] = molecular target: Fuc(a1-2)[Gal(a1-3)]Gal(b1-3)GlcNAc(b1-2)Man(a1-3)[Fuc(a1-2)[Gal(a1-3)]Gal(b1-3)GlcNAc(b1-2)Man(a1-6)]Man(b1-4)GlcNAc(b1-4)[Fuc(a1-6)]GlcNAc
# Outline: as §1
# [4] = molecular target: Fuc(a1-2)[Gal(a1-3)]Gal(b1-3)GlcNAc(b1-6)GalNAc
# Outline: as §1
# [5] = molecular target: Fuc(a1-2)[Gal(a1-3)]Gal(b1-4)GlcNAc(b1-3)[Fuc(a1-2)[Gal(a1-3)]Gal(b1-4)GlcNAc(b1-6)]GalNAc
# Outline: as §1
# [6] = molecular target: Fuc(a1-2)[Gal(a1-3)]Gal(b1-4)[Fuc(a1-3)]GlcNAc(b1-3)GalNAc
# Outline: as §1
# [7] = molecular target: Fuc(a1-2)[GalNAc(a1-3)]Gal(b1-3)GlcNAc(b1-6)GalNAc
# Outline: as §1
# [8] = molecular target: Fuc(a1-2)[GalNAc(a1-3)]Gal(b1-4)[Fuc(a1-3)]GlcNAc(b1-3)GalNAc
# Outline: as §1
# [9] = molecular target: Fuc(a1-3)GlcNAc
# Outline: as §1
# [10] = molecular target: Fuc(a1-3)[Gal(b1-4)]GlcNAc(b1-2)Man
# Outline: as §1
# [11] = molecular target: Fuc(a1-3)[Gal(b1-4)]GlcNAc(b1-3)Gal(b1-3)[Fuc(a1-4)]GlcNAc
# Outline: as §1
# [12] = molecular target: Fuc(a1-4)GlcNAc
# Outline: as §1
# [13] = molecular target: Gal(a1-4)Gal(b1-3)GlcNAc(b1-2)Man(a1-3)[Gal(a1-4)Gal(b1-3)GlcNAc(b1-2)Man(a1-6)]Man(b1-4)GlcNAc(b1-4)GlcNAc
# Outline: as §1
# [14] = molecular target: Gal(a1-4)Gal(b1-4)GlcNAc(b1-3)Gal(b1-4)Glc
# Outline: as §1
# [15] = molecular target: Gal(b1-3)GalNAc(b1-4)[Neu5Ac(a2-3)]Gal(b1-4)Glc
# Outline: as §1
# [16] = molecular target: Gal(b1-3)GlcNAc(b1-2)Man(a1-3)[Gal(b1-3)GlcNAc(b1-2)Man(a1-6)]Man(b1-4)GlcNAc(b1-4)[Fuc(a1-6)]GlcNAc
# Outline: as §1
# [17] = molecular target: Gal(b1-3)[Fuc(a1-4)]GlcNAc(b1-2)Man
# Outline: as §1
# [18] = molecular target: Gal(b1-4)GalNAc(b1-3)[Fuc(a1-2)]Gal(b1-4)GlcNAc
# Outline: as §1
# [19] = molecular target: Gal(b1-4)GlcNAc(b1-2)[Gal(b1-4)GlcNAc(b1-6)]Man(a1-6)[GlcNAc(b1-4)][Gal(b1-4)GlcNAc(b1-2)[Gal(b1-4)GlcNAc(b1-4)]Man(a1-3)]Man(b1-4)GlcNAc(b1-4)[Fuc(a1-6)]GlcNAc
# Outline: as §1
# [20] = molecular target: Gal(b1-4)GlcNAc(b1-3)Gal(b1-4)GlcNAc(b1-3)Gal(b1-4)GlcNAc(b1-2)Man(a1-3)[Gal(b1-4)GlcNAc(b1-3)Gal(b1-4)GlcNAc(b1-3)Gal(b1-4)GlcNAc(b1-2)Man(a1-6)]Man(b1-4)GlcNAc(b1-4)[Fuc(a1-6)]GlcNAc
# Outline: as §1
# [21] = molecular target: Gal(b1-4)GlcNAc(b1-3)Gal(b1-4)GlcNAc(b1-3)Gal(b1-4)GlcNAc(b1-3)Gal(b1-4)GlcNAc(b1-2)Man(a1-3)[Gal(b1-4)GlcNAc(b1-3)Gal(b1-4)GlcNAc(b1-3)Gal(b1-4)GlcNAc(b1-3)Gal(b1-4)GlcNAc(b1-2)Man(a1-6)]Man(b1-4)GlcNAc(b1-4)[Fuc(a1-6)]GlcNAc
# Outline: as §1
# [22] = molecular target: Gal(b1-4)GlcNAc(b1-6)GalNAc
# Outline: as §1
# [23] = molecular target: Gal3S(b1-3)GlcNAc
# Outline: as §1
# [24] = molecular target: Gal3S(b1-4)[Fuc(a1-3)]Glc6S
# Outline: as §1
# [25] = molecular target: GalNAc(a1-3)Gal
# Outline: as §1
# [26] = molecular target: GalNAc(b1-3)GlcNAc
# Outline: as §1
# [27] = molecular target: GalNAc(b1-4)GlcNAc
# Outline: as §1
# [28] = molecular target: GalNAc4S6S(b1-4)GlcNAc
# Outline: as §1
# [29] = molecular target: Glc(a1-6)Glc(a1-6)Glc(a1-6)Glc
# Outline: as §1
# [30] = molecular target: GlcNAc(a1-4)Gal(b1-4)GlcNAc(b1-3)Gal(b1-4)GlcNAc
# Outline: as §1
# [31] = molecular target: GlcNAc(b1-2)Man(a1-3)[GlcNAc(b1-4)][GlcNAc(b1-2)Man(a1-6)]Man(b1-4)GlcNAc(b1-4)[Fuc(a1-6)]GlcNAc
# Outline: as §1
# [32] = molecular target: GlcNAc(b1-3)Gal(b1-4)GlcNAc(b1-2)[GlcNAc(b1-3)Gal(b1-4)GlcNAc(b1-6)]Man(a1-6)[GlcNAc(b1-3)Gal(b1-4)GlcNAc(b1-2)Man(a1-3)]Man(b1-4)GlcNAc(b1-4)GlcNAc
# Outline: as §1
# [33] = molecular target: GlcNAc(b1-3)Gal(b1-4)GlcNAc(b1-3)Gal(b1-4)GlcNAc
# Outline: as §1
# [34] = molecular target: GlcNAc(b1-3)Gal(b1-4)GlcNAc(b1-3)Gal(b1-4)GlcNAc(b1-3)Gal(b1-4)GlcNAc(b1-3)Gal(b1-4)GlcNAc(b1-2)Man(a1-3)[GlcNAc(b1-3)Gal(b1-4)GlcNAc(b1-3)Gal(b1-4)GlcNAc(b1-3)Gal(b1-4)GlcNAc(b1-3)Gal(b1-4)GlcNAc(b1-2)Man(a1-6)]Man(b1-4)GlcNAc(b1-4)[Fuc(a1-6)]GlcNAc
# Outline: as §1
# [35] = molecular target: GlcNAc(b1-3)Gal(b1-4)GlcNAc(b1-3)[GlcNAc(b1-3)Gal(b1-4)GlcNAc(b1-3)]GalNAc
# Outline: as §1
# [36] = molecular target: GlcNAc(b1-3)Gal(b1-4)GlcNAc(b1-6)[Gal(b1-3)]GalNAc
# Outline: as §1
# [37] = molecular target: GlcNAc(b1-3)Man
# Outline: as §1
# [38] = molecular target: Man(a1-2)Man(a1-3)[Man(a1-2)Man(a1-6)]Man
# Outline: as §1
# [39] = molecular target: Man(a1-2)Man(a1-3)[Man(a1-2)Man(a1-6)]Man(a1-6)[Man(a1-2)Man(a1-2)Man(a1-3)]Man(b1-4)GlcNAc(b1-4)GlcNAc
# Outline: as §1
# [40] = molecular target: Man(a1-2)Man(a1-6)[Man(a1-3)]Man(a1-6)[Man(a1-2)Man(a1-2)Man(a1-3)]Man
# Outline: as §1
# [41] = molecular target: Man(a1-3)[Man(a1-6)]Man(b1-4)GlcNAc(b1-4)GlcNAc
# Outline: as §1
# [42] = molecular target: Man(a1-3)[Man(a1-6)]Man(b1-4)GlcNAc(b1-4)[Fuc(a1-6)]GlcNAc
# Outline: as §1
# [43] = molecular target: Neu5Ac(a2-3)Gal
# Outline: as §1
# [44] = molecular target: Neu5Ac(a2-3)Gal(b1-3)GalNAc
# Outline: as §1
# [45] = molecular target: Neu5Ac(a2-3)Gal(b1-3)GlcNAc(b1-3)Gal(b1-3)GlcNAc
# Outline: as §1
# [46] = molecular target: Neu5Ac(a2-3)Gal(b1-4)GlcNAc(b1-2)Man
# Outline: as §1
# [47] = molecular target: Neu5Ac(a2-3)Gal(b1-4)GlcNAc(b1-3)Gal(b1-4)GlcNAc(b1-6)[Gal(b1-3)]GalNAc
# Outline: as §1
# [48] = molecular target: Neu5Ac(a2-3)Gal(b1-4)GlcNAc(b1-6)[Neu5Ac(a2-3)Gal(b1-3)]GalNAc
# Outline: as §1
# [49] = molecular target: Neu5Ac(a2-3)Gal(b1-4)[Fuc(a1-3)]GlcNAc(b1-3)GalNAc
# Outline: as §1
# [50] = molecular target: Neu5Ac(a2-3)Gal6S(b1-4)GlcNAc
# Outline: as §1
# [51] = molecular target: Neu5Ac(a2-3)[GalNAc(b1-4)]Gal(b1-4)GlcNAc
# Outline: as §1
# [52] = molecular target: Neu5Ac(a2-6)Gal(b1-4)GlcNAc(b1-2)Man(a1-3)Man(b1-4)GlcNAc(b1-4)GlcNAc
# Outline: as §1
# [53] = molecular target: Neu5Ac(a2-6)Gal(b1-4)GlcNAc(b1-2)Man(a1-3)[GlcNAc(b1-2)Man(a1-6)]Man(b1-4)GlcNAc(b1-4)GlcNAc
# Outline: as §1
# [54] = molecular target: Neu5Ac(a2-6)Gal(b1-4)GlcNAc(b1-2)Man(a1-6)Man(b1-4)GlcNAc(b1-4)GlcNAc
# Outline: as §1
# [55] = molecular target: Neu5Ac(a2-6)Gal(b1-4)GlcNAc(b1-2)Man(a1-6)[Man(a1-3)]Man(b1-4)GlcNAc(b1-4)GlcNAc
# Outline: as §1
# [56] = molecular target: Neu5Ac(a2-6)Gal(b1-4)GlcNAc(b1-6)[Gal(b1-3)]GalNAc
# Outline: as §1
# [57] = molecular target: Neu5Ac(a2-6)GlcNAc(b1-4)GlcNAc(b1-4)GlcNAc
# Outline: as §1
# [58] = molecular target: Neu5Ac(b2-6)GalNAc
# Outline: as §1
# [59] = molecular target: Neu5Gc(a2-8)Neu5Gc(a2-3)Gal(b1-4)GlcNAc(b1-3)Gal(b1-4)GlcNAc
# Outline: as §1
binder,measurement,setting,value
B1,glycan array binding signal (z-score),[1],-0.374
same,glycan array binding signal (z-score),[2],-0.268
same,glycan array binding signal (z-score),[3],1.35
same,glycan array binding signal (z-score),[4],0.594
same,glycan array binding signal (z-score),[5],0.451
same,glycan array binding signal (z-score),[6],-0.44
same,glycan array binding signal (z-score),[7],1.7
same,glycan array binding signal (z-score),[8],19.7
same,glycan array binding signal (z-score),[9],-0.017
same,glycan array binding signal (z-score),[10],0.556
same,glycan array binding signal (z-score),[11],-0.459
same,glycan array binding signal (z-score),[12],3.1
same,glycan array binding signal (z-score),[13],0.346
same,glycan array binding signal (z-score),[14],-0.277
same,glycan array binding signal (z-score),[15],0.172
same,glycan array binding signal (z-score),[16],-0.149
same,glycan array binding signal (z-score),[17],-0.108
same,glycan array binding signal (z-score),[18],-0.557
same,glycan array binding signal (z-score),[19],-0.272
same,glycan array binding signal (z-score),[20],1.44
same,glycan array binding signal (z-score),[21],0.416
same,glycan array binding signal (z-score),[22],-0.507
same,glycan array binding signal (z-score),[23],2.41
same,glycan array binding signal (z-score),[24],2.38
same,glycan array binding signal (z-score),[25],0.384
same,glycan array binding signal (z-score),[26],-0.115
same,glycan array binding signal (z-score),[27],1.43
same,glycan array binding signal (z-score),[28],-0.374
same,glycan array binding signal (z-score),[29],-0.597
same,glycan array binding signal (z-score),[30],0.177
same,glycan array binding signal (z-score),[31],-0.375
same,glycan array binding signal (z-score),[32],2.61
same,glycan array binding signal (z-score),[33],0.86
same,glycan array binding signal (z-score),[34],-0.735
same,glycan array binding signal (z-score),[35],-0.928
same,glycan array binding signal (z-score),[36],-0.57
same,glycan array binding signal (z-score),[37],-0.022
same,glycan array binding signal (z-score),[38],-0.113
same,glycan array binding signal (z-score),[39],0.274
same,glycan array binding signal (z-score),[40],-0.364
same,glycan array binding signal (z-score),[41],-0.131
same,glycan array binding signal (z-score),[42],1.97
same,glycan array binding signal (z-score),[43],-0.347
same,glycan array binding signal (z-score),[44],-0.739
same,glycan array binding signal (z-score),[45],-0.146
same,glycan array binding signal (z-score),[46],1.58
same,glycan array binding signal (z-score),[47],-0.559
same,glycan array binding signal (z-score),[48],-0.108
same,glycan array binding signal (z-score),[49],1.86
same,glycan array binding signal (z-score),[50],-0.261
same,glycan array binding signal (z-score),[51],-0.388
same,glycan array binding signal (z-score),[52],-0.123
same,glycan array binding signal (z-score),[53],-0.443
same,glycan array binding signal (z-score),[54],-0.428
same,glycan array binding signal (z-score),[55],0.17
same,glycan array binding signal (z-score),[56],-0.153
same,glycan array binding signal (z-score),[57],-0.74
same,glycan array binding signal (z-score),[58],0.412
same,glycan array binding signal (z-score),[59],-0.459
